Screens from PubChem BioAssay.
Compounds with a hit are over-represented: about 6.7% of the library has one in this group of screens.
C diff HTS – blocks growth of Clostridium difficile | Clostridium difficile clinical isolate growth, OD600, 24 h; hits give low values | growth activity, negative = inhibition, % at 16 µg/mL (by protocol) | 0.25% of 86,000 active | AID 1259249;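 active means mean growth activity at or below -80% and every replicate also at or below -80%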
Tcruzi prolif – blocks T. cruzi growth in NIH3T3 culture. T. cruzi beta-gal in NIH3T3, GalScreen luminescence, 90 h. inhibition, % at 8.34 µM. 5.9% of 77,000 active. AID 624255;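 active means mean inhibition above about 93%, with at least 55% of replicates each passing it, limit read from the data, passing the limit was not always enough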
Pf Dd2 inh – P. falciparum Dd2 growth inhibition; SYBR Green, 72 h; hits give low values; activity change, % at 10 µM; 2.3% of 94,000 active; AID 1159554; in the data active means activity change below about -80%
Hits are given with their value; n = inactive; u = inconclusive; x = no result shown.

SMILES	C diff HTS	Tcruzi prolif	Pf Dd2 inh
COc1ccccc1CNC(=O)C[C@H]1CC[C@H]2[C@@H](COc3ccc(NC(=O)c4ccno4)cc3C(=O)N2C)O1	n	n	n
CC(C)NC(=O)N(C)C[C@H]1Oc2cc(-c3ccccc3)ccc2S(=O)(=O)N([C@H](C)CO)C[C@H]1C	n	n	n
CCS(=O)(=O)N1CC2(C1)[C@@H](c1ccccc1)[C@@H](CO)N2C(=O)C1CCCC1	n	x	n
C/C=C/c1ccc(C2[C@H]3CNC[C@@H]2N3S(=O)(=O)c2ccc(C)cc2)cc1 (stereo partly specified)	n	x	n
C[C@@H]1CCCCO[C@@H](CN(C)C(=O)Nc2ccc3c(c2)OCO3)[C@H](C)CN([C@@H](C)CO)C(=O)c2cc(NC(=O)NC3CCCCC3)ccc2O1	n	n	n
CCC(=O)N1CC2(C1)[C@H](c1ccc(-c3ccc(C#N)cc3)cc1)[C@@H](CO)N2C(C)=O	n	x	n
CCCNC(=O)N1[C@H](C#N)[C@@H](c2ccccc2C2=CCCC2)[C@@H]1CO	n	x	-89
C[C@@H]1CCCCO[C@@H](CN(C)Cc2ccc(Cl)c(Cl)c2)[C@H](C)CN([C@@H](C)CO)C(=O)c2cc(NC(=O)Nc3ccc(C(F)(F)F)cc3)ccc2O1	n	n	-85
C[C@@H]1CN([C@@H](C)CO)C(=O)c2cc(NC(=O)Nc3ccc(F)cc3)ccc2O[C@@H](C)CCCCO[C@@H]1CN(C)S(=O)(=O)c1ccc(F)cc1	n	n	u
C[C@@H]1CN([C@H](C)CO)C(=O)Cc2cc(NC(=O)Cc3cn(C)c4ccccc34)ccc2O[C@H]1CN(C)Cc1ccc(-c2ccccc2)cc1	n	n	n
C[C@H](CO)N1C[C@H](C)[C@@H](CN(C)C(=O)Nc2ccccc2)OCc2ccccc2-c2ccccc2C1=O	x	n	n
C[C@@H]1CCCCO[C@@H](CN(C)C(=O)Cc2ccccc2)[C@H](C)CN([C@@H](C)CO)C(=O)c2cc(NC(=O)Nc3cccc4ccccc34)ccc2O1	n	n	n
Cc1ccccc1S(=O)(=O)N(C)C[C@@H]1OCc2ccccc2-c2ccccc2C(=O)N([C@@H](C)CO)C[C@@H]1C	n	n	n
C[C@H]1CN([C@@H](C)CO)C(=O)c2cccc(NC(=O)CCCCCC(=O)Nc3ccccc3N)c2O[C@H]1CN(C)C(=O)Nc1ccc(C(F)(F)F)cc1	n	x	-92
C[C@H](CO)N1C[C@H](C)[C@H](CN(C)C(=O)Nc2cccc3ccccc23)Oc2ncc(-c3cccc(F)c3)cc2C1=O	n	x	n
C[C@@H]1CN([C@H](C)CO)C(=O)c2cccc(NC(=O)Nc3cccc4ccccc34)c2O[C@@H]1CN(C)C(=O)Nc1ccc(C(F)(F)F)cc1	n	n	-92
COCC(=O)N1CCC2(CC1)CN(Cc1cccc(Cl)c1)[C@H](CO)c1[nH]c3cc(OC)ccc3c12	n	x	n
C(=C\c1ccc(C2[C@@H]3CN(Cc4cccnc4)C[C@H]2N3)cc1)/c1ccccc1 (stereo partly specified)	n	x	-90
C[C@@H]1CCCCO[C@@H](CN(C)S(=O)(=O)c2ccc(Cl)cc2)[C@@H](C)CN([C@H](C)CO)C(=O)c2cc(NC(=O)Nc3ccc4c(c3)OCO4)ccc2O1	n	n	-88
CCCNC(=O)N1CC2(C1)[C@@H](c1ccccc1)[C@H](CO)N2CC1CCOCC1	n	x	n
CNC(=O)C[C@@H]1CC[C@@H]2[C@H](COC[C@@H](O)CN2Cc2ccc(C(F)(F)F)cc2)O1	n	x	n
CCNC(=O)C[C@H]1CC[C@H]2[C@@H](COC[C@@H](O)CN2C(=O)C2CCCC2)O1	x	n	n
COc1ccc2c3c([nH]c2c1)[C@@H](CO)N(Cc1cccc(Cl)c1)CC31CN(C(C)=O)C1	n	x	-89
C[C@@H]1CCCCO[C@@H](CN(C)Cc2ccccc2)[C@@H](C)CN([C@H](C)CO)C(=O)c2cc(N(C)C)ccc2O1	n	n	n
CCCNC(=O)N1[C@H](C#N)[C@@H](c2ccc(-c3cccc(OC)c3)cc2)[C@@H]1CO	n	n	n
SMILES	C diff HTS	Tcruzi prolif	Pf Dd2 inh
CCCC#Cc1ccc([C@@H]2[C@H](CO)N3CCCCN(Cc4cncnc4)C[C@@H]23)cc1	n	n	n
COCC#Cc1ccc(CC[C@H]2O[C@H]3CC[C@H](CO)O[C@H]3C[C@@H]2n2cc(C3CC3)nn2)cc1	n	x	-87
O=C(C[C@@H]1CC[C@H]2[C@@H](COC[C@@H](O)CN2Cc2nccs2)O1)NCc1ccccc1	n	n	n
C[C@@H]1CN([C@H](C)CO)C(=O)c2cccc(NC(=O)CCCCCC(=O)Nc3ccccc3N)c2O[C@H]1CN(C)C(=O)Nc1ccc(C(F)(F)F)cc1	n	x	-88
COc1ccc(-c2ccc3c(c2)O[C@@H](CN(C)Cc2cccnc2)[C@@H](C)CN([C@@H](C)CO)S3(=O)=O)cc1	n	x	n
C[C@@H]1CN([C@@H](C)CO)C(=O)c2cccc(NS(=O)(=O)c3cn(C)cn3)c2O[C@@H]1CN(C)CC1CCCCC1	n	n	n
